Records with an inconclusive call do not appear. Where a call stands in place of a potency, no number is given. Activity calls are given as the source filed them. The call rests on the fitted dose curve; in most records, active means well fitted activation curve with a large enough effect; inconclusive means small, poorly fitted or top-dose-only effect; inactive means no such curve, though single readings can be large or run the other way.

Sequence of Rap guanine nucleotide exchange factor 4 (Homo sapiens) (Q8WZA2 whole entry, looked up): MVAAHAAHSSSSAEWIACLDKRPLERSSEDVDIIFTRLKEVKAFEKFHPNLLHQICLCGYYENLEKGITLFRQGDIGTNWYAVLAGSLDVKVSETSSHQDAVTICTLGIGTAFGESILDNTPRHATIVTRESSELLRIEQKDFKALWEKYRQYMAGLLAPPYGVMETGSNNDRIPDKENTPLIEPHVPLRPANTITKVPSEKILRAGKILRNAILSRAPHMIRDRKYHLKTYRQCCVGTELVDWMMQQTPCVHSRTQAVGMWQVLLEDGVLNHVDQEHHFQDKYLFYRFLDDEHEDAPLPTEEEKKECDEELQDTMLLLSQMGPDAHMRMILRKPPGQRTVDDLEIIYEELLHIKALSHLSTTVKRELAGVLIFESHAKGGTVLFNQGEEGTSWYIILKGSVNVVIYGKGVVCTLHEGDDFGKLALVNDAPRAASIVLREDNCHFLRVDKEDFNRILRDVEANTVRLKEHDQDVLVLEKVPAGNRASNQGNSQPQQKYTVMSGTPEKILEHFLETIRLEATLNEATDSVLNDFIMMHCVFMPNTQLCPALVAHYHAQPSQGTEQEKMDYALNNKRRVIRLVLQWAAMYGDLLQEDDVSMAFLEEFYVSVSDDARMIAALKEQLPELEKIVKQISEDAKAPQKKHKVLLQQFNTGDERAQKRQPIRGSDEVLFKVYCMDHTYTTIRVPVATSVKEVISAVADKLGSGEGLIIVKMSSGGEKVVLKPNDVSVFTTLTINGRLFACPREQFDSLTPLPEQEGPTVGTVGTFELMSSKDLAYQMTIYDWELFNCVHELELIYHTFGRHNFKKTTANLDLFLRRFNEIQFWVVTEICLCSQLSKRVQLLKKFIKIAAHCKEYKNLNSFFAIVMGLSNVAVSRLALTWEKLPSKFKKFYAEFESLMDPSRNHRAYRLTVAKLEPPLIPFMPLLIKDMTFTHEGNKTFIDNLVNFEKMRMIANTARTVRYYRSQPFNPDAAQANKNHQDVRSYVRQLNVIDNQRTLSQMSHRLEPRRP

The experiment addresses Rap guanine nucleotide exchange factor 4 (Homo sapiens) (UniProt Q8WZA2). Kind of experiment: Confirmatory qHTS for agonist of cAMP-regulated guanine nucleotide exchange factor 4 (EPAC2) (AID 1645884).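 Further: nucleotide exchange releases bodipy-GDP from Rap1 and this lowers its fluorescence; nearly all actives have a fitted effect of over 65% in size.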 The settings on record: EPAC2 GEF activity, Rap1B-BODIPY-GDP fluorescence; series mostly up to 154 µM. On the technique in general: Quantitative high-throughput screening tests each substance at several concentrations.
With `O=C(O)CCCC(=O)N1CCN(c2nc(-c3ccccc3Cl)c3cc(Br)ccc3n2)CC1`, the Potency result is “inactive”.
In the case of `COCc1nc2ccccc2n1Cc1ccc(C(C)(C)C)cc1`, the Potency entry was “inactive”.
The same measure, in the same setting: the value for `CC(C)(C)c1ccc(C(=O)N2CCCC(c3nc4c(nnn4Cc4cccc(F)c4)c(=O)[nH]3)C2)cc1` (stereo not drawn) was “inactive”.
`Nc1cc(OC(=O)c2cccs2)nn1S(=O)(=O)c1ccc(F)cc1`: the Potency result is “inactive”.
On the same count and under the same terms, the entry for `CC(C)CCNC(=O)c1onc(CSc2ccccn2)c1C(=O)NCCC(C)C` is “inactive”.
As for `NC(CSC(c1ccccc1)(c1ccccc1)c1cccc2ccccc12)C(=O)O` (stereo not drawn), the activation was -1.78% [at 17.1 µM, percent relative to cAMP agonist control] (inactive).
Consider `COc1ccc(N2C(=O)CSC23C(=O)N(Cc2cccc(C(F)(F)F)c2)c2ccccc23)cc1` (stereo not drawn), for which the Potency result is “inactive”.
On to `CC1=CCC[C@@H]2[C@@](C)(CC/C(C)=C/C(=O)O)[C@H](C)CC[C@@]12C`, for which the activation is 7.29% [at 17.1 µM, percent relative to cAMP agonist control] (inactive).
For the compound `CC1Sc2ccc(C#N)cc2N(Cc2cccc(C(F)(F)F)c2)C1=O` (stereo not drawn), the Potency result is “inactive”.
For `C/C(=N\NS(=O)(=O)c1ccc(C(C)(C)C)cc1)c1ccccc1`, the activation was 13.7% [at 17.1 µM, percent relative to cAMP agonist control] (inactive).
On to `O=C(O)CN1C(=O)/C(=C\c2ccccc2OCc2ccc(Cl)cc2)SC1=S`, for which the Potency entry was “inactive”.
Still for that read-out and setting: the value for `C=CCNC(=O)c1oc2ccc(S(=O)(=O)N(CC)CC)cc2c1C` was “inactive”.
For `Nc1ccc(N2CCCCC2)c2nonc12`, the activation is -6.41% [at 17.1 µM, percent relative to cAMP agonist control] (inactive).

For the origin of these results see PubChem BioAssay (NCATS).
